Experimental data reported in PubChem BioAssay AID893 (National Center for Advancing Translational Sciences (NCATS), 2007).
Among all 75,000 compounds or so, about 5,700 (7.6%) were called active. Inconclusive results (about 7%) are left out. The full list was thinned out, with actives kept by preference. Values without a mark were called inactive. Calls follow the shape of the dose curve; as a rule, active = well fitted inhibition curve with a large enough effect; inconclusive = small, poorly fitted or top-dose-only effect; inactive = no such curve, though single readings can be large or run the other way.

Biological target: 3-hydroxyacyl-CoA dehydrogenase type-2 (Homo sapiens) (UniProt Q99714)
Assay: qHTS Assay for Inhibitors of HSD17B4, hydroxysteroid (17-beta) dehydrogenase 4; also: nearly all actives have a fitted effect of over 70% in size
Conditions: recombinant HSD17B10, NADH fluorescence kinetic; series mostly up to 57.1 µM; activity change, negative = inhibition: at the top concentration
From the text: Assay Overview: NIH Molecular Libraries Screening Centers Network [MLSCN] NIH Chemical Genomics Center [NCGC] Structural Genomics Consortium [SGC] Grant number: None HADH2: Hydroxyacyl-Coenzyme A dehydrogenase, type II, was supplied by researchers at the Structural Genomics Consortium, Oxford University lab (PI Udo Oppermann). The mitochondrial enzyme 17-hydroxysteroid dehydrogenase type 10 (HSD17-10) previously classified as type II hydroxyacyl-CoA dehydrogenase (HADH2) catalyzes the NAD+ dependent oxidation of a variety of substrates including acyl-CoAs, androgens and neurosteroids as well as bile acids(Shafqat N, Marschall HU, Filling C, et al. Biochemical Journal. 2003;376(Pt 1):49-60). […] The enzyme was produced by E.coli fermentation as His-tagged recombinant for the purpose of X-ray structure determination, and had been mass-spectrometry characterized. Inhibition of HADH2 activity was screened by utilizing beta-hydroxybutyryl coenzyme A as an electron donor and NAD+ as an electron acceptor/cofactor. An increase in the fluorescence intensity due to conversion of NAD+ to NADH was used to measure the enzyme activity.
Assay Protocol: Buffer: 100 mM Tris-HCl pH 9.0, containing 0.01 % Tween-20. Reagents/Controls: Buffer in columns 3 and 4 as negative control (no enzyme). Substrate/cofactor solution: 1 mM NAD+ and 90 uM beta-hydroxybutyryl coenzyme A (Sigma-Aldrich, St. Louis, MO) final concentrations dispensed throughout the plate. Enzyme: 20 nM HADH2 final concentration in columns 1, 2, 5-48. Column 1 is neutral (100% activity). Column 2 contained titration of apomorphine (Sigma-Aldrich, A 4393, PubChem CID 2215, top concentration 500 uM, then 1:2 dilution in duplicate) Assay Steps: Three uL of enzyme were dispensed to 1536-well Greiner black solid bottom plates. Compounds and controls (23 nL) were transferred via Kalypsys PinTool. The plates were incubated for 15 min at room temperature, and then 1 uL of substrate/cofactor solution was added to start the reaction. The plates were immediately transferred to and read every 30 seconds for 4 min on ViewLux High-throughput CCD imager (Perkin-Elmer) using 360 nm excitation and 450 nm emission fluorescence protocol. The fluorescence intensity difference between the last and the first time points was used to compute reaction progress.
% is scaled to controls: 0 for no effect and ±100 for the full control effect; potency is read from the fitted curve at half-maximal effect.

Row | Structure (SMILES) | Potency | activity change, negative = inhibition
1 | COCCN(CC(=O)Nc1ccccc1C)S(=O)(=O)c1ccc(S(=O)(=O)N2CCCC2)cc1 | – | -15%
2 | CCn1c(NCCc2ccc(OC)c(OC)c2)nc2c1c(=O)n(C)c(=O)n2C | – | 7.02%
3 | CCCCC(=O)Nc1ccc2c(c1)OCCO2 | – | 8.43%
4 | Cc1nc2c(c(=O)n1Cc1ccco1)c1nc3ccccc3nc1n2Cc1ccccc1 | 25.1 µM (active) | –
5 | O=C(c1ccc(F)cc1)C1CCN(CCCCc2ccccc2)CC1 | – | -9.73%
6 | O=C(NCc1ccccn1)c1cc2ccccc2oc1=O | 31.6 µM (active) | –
7 | Cc1ccc2[nH]c(=O)c(COC(=O)c3ccccn3)cc2c1 | – | 2.81%
8 | Cc1nn2c3ccccc3nc2n(C)c1=O | – | -6.27%
9 | C/C(O)=C\c1nc(=O)c2c(C)cc(C)nc2n1-c1ccccc1 | – | -1.92%
10 | CC(C)[C@H]1CC[C@@H](C)C[C@H]1O | – | 19.7%
11 | c1ccc(-c2noc(-c3cccs3)n2)nc1 | – | -5.02%
12 | COc1cccc([C@H]2Oc3ccc(OC)cc3/C(=N\OCC[C@@H]3C=C[C@H](OC(C)=O)[C@H](COC(C)=O)O3)[C@@H]2O)c1 | – | -5.53% [at 11.4 µM]
13 | O=S(=O)(N1CCOCC1)N1CCN(c2ccccc2F)CC1 | – | 0.766%
14 | O=C1NC(c2cc3c(cc2Cl)OCO3)Oc2ccccc21 (stereo not given) | 31.6 µM (active) | –
15 | CCOC(=O)CSc1nnc(CNC(=O)c2cccs2)n1-c1cc(OC)ccc1OC | – | 11.8%
16 | Cc1ccc(S(=O)(=O)C(C#N)c2nc3ccccc3nc2N2CCCC2)cc1C (stereo not given) | 31.6 µM (active) | –
17 | O=C(Nc1nncs1)c1ccccc1NS(=O)(=O)c1cccs1 | 25.1 µM (active) | –
18 | COC(=O)c1ccccc1NC(=O)Cn1nc(C(F)(F)F)c2c1CCC2 | – | -12.1%
19 | O=C(c1ccco1)N1CCN(c2cccc(Cl)c2)CC1 | – | -3.52%
20 | CCOC(=O)CN1C(=O)C(O)(CC(=O)c2ccccn2)c2ccccc21 (stereo not given) | – | -5.79%
21 | CO/N=C\[C@@H](C)[C@H](OCc1ccccc1)C(C)C | – | -1.19% [at 11.4 µM]
22 | CC(C)(C)c1csc(NC2=NS(=O)(=O)c3ccccc32)n1 | – | -14.2%
23 | Cc1c(C(=O)OCc2cc(=O)n3cc(Br)ccc3n2)oc2ccccc12 | – | 13.2%
24 | CCOC(=O)NCc1ccc2c(c1)OCO2 | – | -1.13%
25 | Nc1cc(=O)nc(SCc2ccccc2)n1Cc1ccco1 | – | -1.73%
26 | COCCNc1ncnc2ccc(-c3cccnc3)cc12 | 31.6 µM (active) | –
27 | CCOc1cc(C2C(C(=O)OC)=CN(C3CCCC3)C=C2C(=O)OC)cc(Br)c1O | 25.1 µM (active) | –
28 | FC(F)(F)c1nnc2sc(-c3ccco3)nn12 | – | 6.1%

Row | Structure (SMILES) | Potency | activity change, negative = inhibition
29 | CC1(C)C=CC(=O)[C@]2(C)C1CC(=O)[C@]1(C)C2CC[C@@]2(C)C(c3ccoc3)OC(=O)C3OC321 (stereo not given in full) | – | 0.345%
30 | COc1ccc2c(=O)cc(-c3ccccc3)oc2c1O | – | -0.613%
31 | CN1C(C)(C)CC(NC(=O)CCC(=O)NC2CC(C)(C)N(C)C(C)(C)C2)CC1(C)C | – | 2.35%
32 | CCOc1ccc(OCC)c(NC(=O)C2CCN(S(=O)(=O)c3c(C)noc3C)CC2)c1 | – | -2.37%
33 | COc1ccc(N)c(OC)c1 | – | 3.29%
34 | C/C=C/C=C/C(=O)O | – | 7.5%
35 | CC(C)c1ccc(-c2nn[nH]n2)cc1 | – | 5.91%
36 | N#Cc1nc(-c2ccc(OCc3ccccc3)cc2)oc1NCCCN1CCOCC1 | 25.1 µM (active) | –
37 | CCOc1ccc2nc(SC(CC)C(=O)Nc3cc(C)on3)sc2c1 (stereo not given) | – | 10.9%
38 | Cc1cc(NC(=O)COC(=O)c2ccc(F)c(S(=O)(=O)N3CCOCC3)c2)no1 | – | 0.59%
39 | O=c1ccc2cc(S(=O)(=O)N3CCN(c4ccccc4)CC3)ccc2o1 | – | 10.5%
40 | NC(=O)COc1ccc2c3c(c(=O)oc2c1)CCCCC3 | 25.1 µM (active) | –
41 | COc1ccccc1C(=O)Oc1ccc(N2C(=O)CCC2=O)cc1 | – | -11.2%
42 | CC(C)CC1(C(=O)NCc2ccccn2)C=CCN1C(=O)c1ccccc1 (stereo not given) | – | 4.19%
43 | CCCCn1nnnc1NCc1cc(OC)c(OC)c(OC)c1 | – | 13.8%
44 | CCOC(=O)Cc1c(C)nc2c(C#N)c(C)nn2c1C | 25.1 µM (active) | –
45 | COc1cc(OC)c2c(c1Cl)OC1(C2=O)C(O)=CC(=O)CC1C (stereo not given) | – | 3.09%
46 | Cc1nn2c3cc(N4CCOCC4)ccc3nc2c2ccccc12 | – | -4.24%
47 | O=C(O)CCC(=O)N(Cc1ccco1)c1nc(-c2ccccc2)cs1 | – | 1.5%
48 | O=C(COc1ccc2c3c(c(=O)oc2c1)CCC3)NC1CCCCC1 | 31.6 µM (active) | –
49 | COc1ccc(S(=O)(=O)N2CCC(C(=O)N3CCc4ccccc4C3)CC2)cc1OC | – | -13.7%
50 | COc1ccccc1OCCNCC(O)COc1cccc2[nH]c3ccccc3c12 (stereo not given) | – | 2.94%
51 | O=C(CN(CC1CCCO1)C(=O)CNS(=O)(=O)c1ccccc1)NCc1ccccc1 (stereo not given) | – | 3.8%
52 | Cc1ccc2oc(=O)ccc2c1 | – | 3.68%
53 | CCCCNc1nc2c(c(=O)[nH]c(=O)n2C)n1CCOc1ccccc1 | – | 9.4%
54 | O=C(NC1CCCCC1)c1ccc2c(=O)n(CC3CCCO3)c(=O)[nH]c2c1 (stereo not given) | 31.6 µM (active) | –
55 | CCCn1nnc2sc3c(c2c1=O)CCC(C)C3 (stereo not given) | – | -2.75%
